From PubChem
IDH1 R132H inh – blocks human mutant IDH1 R132H enzyme; AID 602179; Potency, µM (top dose mostly 76.6 µM), for inactives: at the highest dose activity change, negative = inhibition, most hits filed as inhibitors; actives 0.093% (n = 390,000); IDH1-R132H enzyme, NADPH consumption, diaphorase/resazurin fluorescence; further: potency means the concentration at half of the fitted maximal effect; on the % scale 0 is the no-effect control and ±100 the full control effect; nearly all actives have a fitted effect of over 65% in size
Target sequence (O75874 whole entry R132H, stated change not applied): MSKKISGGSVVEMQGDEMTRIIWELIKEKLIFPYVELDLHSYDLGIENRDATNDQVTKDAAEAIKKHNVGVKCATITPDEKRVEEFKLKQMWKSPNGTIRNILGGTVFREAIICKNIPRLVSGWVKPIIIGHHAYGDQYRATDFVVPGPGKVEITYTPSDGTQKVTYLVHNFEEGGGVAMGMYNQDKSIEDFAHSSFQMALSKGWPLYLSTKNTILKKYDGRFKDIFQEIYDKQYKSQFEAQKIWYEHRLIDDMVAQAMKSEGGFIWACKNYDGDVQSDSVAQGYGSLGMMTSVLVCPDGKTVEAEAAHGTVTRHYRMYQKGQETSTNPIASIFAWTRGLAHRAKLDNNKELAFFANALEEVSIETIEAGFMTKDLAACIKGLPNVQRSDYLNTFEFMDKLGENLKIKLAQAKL
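IDH1-R132H (0.5 ug/mL dispensed) in pH 7.5 Tris buffer was preincubated 30 min with compound, then given a substrate mix of 0.016 mM NADPH and 2 mM alpha-KG for 80 min at room temperature; remaining NADPH was read by diaphorase/resazurin fluorescence.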
Anesthetic bind – binds horse apoferritin like a general anesthetic. apoferritin/1-aminoanthracene competitive binding, fluorescence. Potency, µM (titrated, usually from 77.5 µM), for the others: at the top dose activity change, negative = displacement, usual class: inhibitors. actives 0.074% (n = 350,000). AID 485281; further: potency means the concentration at half of the fitted maximal effect; on the % scale 0 is the no-effect control and ±100 the full control effect; nearly all actives have a fitted effect of over 20% in size
Target sequence (P02791 2-175 limits assumed): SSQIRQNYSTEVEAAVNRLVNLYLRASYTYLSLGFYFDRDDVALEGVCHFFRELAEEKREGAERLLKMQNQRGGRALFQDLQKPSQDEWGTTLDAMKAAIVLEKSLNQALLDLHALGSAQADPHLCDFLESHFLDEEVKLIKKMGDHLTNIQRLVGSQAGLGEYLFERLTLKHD
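10 uM apoferritin + 50% sat. 1-AMA, PBS; cpd 10 min RT; Ex380/Em535 endpoint; normalized to free probe vs complex; 4-param Hill fit; propofol titration as pos. ctrl.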
Nrf2 activator – activates Nrf2 signaling | actives 0.31% (n = 410,000) | AREc32 ARE-luciferase reporter (MCF7-derived line), luminescence, 24 h | Potency, µM (top dose mostly 46.1 µM), without a hit: at the highest dose activation, most hits filed as activators; further: potency means the concentration at half of the fitted maximal effect; % of control where 0% means no effect; nearly all actives have a fitted effect of over 65% in size
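Cells of the AREc32 ARE-luciferase line are plated in OPTI-MEM containing 5% FBS and left overnight at 37 deg C. Compounds are pinned in, incubation continues 24 hr, and firefly luciferase signal is then measured.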
Giardia killer – Giardia lamblia killing; Giardia lamblia trophozoite viability; AID 540267; actives 0.15% (n = 340,000); activity change, % at 7.66 µM, hits read low; in the data active means activity change below about -80%; inconclusive means between about -30% and that limit;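 further: parasites exposed to compound for two days anaerobically before the ATP read; on the % scale 0 is the no-effect control and ±100 the full control effect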
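Media and compound were dispensed first, then trophozoites at 100 cells/well; plates sat 48 hrs at 37 deg C without oxygen before ATP luminescence reagent was added and read after 15-30 min at room temperature.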
A549 tox-1 – kills or reduces viability of A549 cells in Nrf2 counter-screen; AID 504648; Potency, µM (highest dose often 46 µM), for the others: top-dose activity change, negative = cytotoxicity, most hits filed as inhibitors; A549 ARE-Fluc cells, CellTiter-Fluor viability, 18-24 h; actives 0.16% (n = 390,000); further: potency means the concentration at half of the fitted maximal effect; on the % scale 0 is the no-effect control and ±100 the full control effect
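A549 ARE-Fluc cells in 5% FBS OPTI-MEM, 5000 cells/well, rested 2 h then exposed to compounds in concentration-response for 18-24 h at 37 °C. Viability by CellTiter-Fluor fluorescence (Ex 405/Em 525) after 30 min; luciferase luminescence (BugLite, 15 min, RT) read afterwards.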
Nrf2 block – blocks Nrf2 signaling. AID 504444. A549 ARE-Fluc reporter, luciferase luminescence, 18-24 h. actives 2.1% (n = 360,000). Potency, µM (titrated, usually from 46 µM), for inactives: at the highest dose activity change, negative = inhibition, usual class: inhibitors; further: potency means the concentration at half of the fitted maximal effect; on the % scale 0 is the no-effect control and ±100 the full control effect; nearly all actives have a fitted effect of over 60% in size
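A549 ARE_Fluc cells (5000/well, 5% FBS OPTI-MEM) pre-incubated 2 h, then treated with compounds 18-24 h at 37C/5% CO2 in concentration-response. CellTiter-Fluor viability read first; BugLite luciferase luminescence after 15 min at room temperature gives Nrf2 activity.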
FLuc counter 3 – counter-screen for Nrf2 inhibitors: firefly luciferase enzyme inhibition; AID 720522; purified firefly luciferase, luminescence inhibition; actives 4% (n = 1,400); shares compounds with Nrf2 block; Potency, µM (series often up to 57.5 µM), for inactives: at the top dose activity change, negative = inhibition, actives largely listed as inhibitors; further: potency means the concentration at half of the fitted maximal effect; on the % scale 0 is the no-effect control and ±100 the full control effect; nearly all actives have a fitted effect of over 65% in size
A549 tox-2 – counter-screen for Nrf2 inhibitors: cytotoxicity in A549 ARE cells; shares compounds with Nrf2 block; A549 ARE-Fluc cells, cytotoxicity counterscreen; Potency, µM (doses to about 46.1 µM), inactives show at the highest dose activity change, negative = cytotoxicity, actives largely listed as inhibitors; actives 2% (n = 1,400); AID 720523;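 further: potency means the concentration at half of the fitted maximal effect; cells exposed to compounds for 18 to 24 hours; on the % scale 0 is the no-effect control and ±100 the full control effect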
ARE-Fluc inh – Nrf2 inhibition confirmed, A549 ARE-luciferase; shares compounds with Nrf2 block; A549 ARE-firefly luciferase reporter, luminescence; Potency, µM (top dose mostly 46.1 µM), inactives show top-dose activity change, negative = inhibition, actives largely listed as inhibitors; actives 74% (n = 1,400); AID 720524; further: potency means the concentration at half of the fitted maximal effect; on the % scale 0 is the no-effect control and ±100 the full control effect; nearly all actives have a fitted effect of over 65% in size
* hit, by the source's call; ? = inconclusive; · = no result given. A selection: hits, their analogues and other compounds. The true share with any hit is near 2.3%. Unless noted, the call rests on the fitted dose curve; in most records, active means well fitted curve in the direction sought with a large enough effect; inconclusive means small, poorly fitted or top-dose-only effect, or another doubt; inactive means no such curve, though single readings can be large; an effect the other way counts as inactive or inconclusive.

SMILES | IDH1 R132H inh | Anesthetic bind | Nrf2 activator | Giardia killer | A549 tox-1 | Nrf2 block | FLuc counter 3 | A549 tox-2 | ARE-Fluc inh
CC(C)=CCc1c(O)cc2c(=O)c3ccc(O)cc3oc2c1O | 0% | · | 16% | 5 | 0% | ? | · | · | ·
COc1ccc(NS(=O)(=O)c2cccc(NC(=O)CCC(=O)c3cccs3)c2)cc1 | 6% | 8% | 0% | -4 | -11% | -3% | · | · | ·
N#Cc1cc(-c2ccccc2)[nH]c1-c1nccc2ccccc12 | 9% | -11% | 0% | 15 | -14% | 9.2µM* | -12% | -4% | ?
CC(=O)c1c(C)oc2ccc(N(C(C)=O)S(=O)(=O)c3ccc(F)cc3C)cc12 | 7% | -2% | -1% | -11 | -1% | ? | · | · | ·
CC(NC(=O)CN1C(=O)COc2ccc(Cl)cc21)c1ccccc1 (stereo unspecified) | 0% | -5% | 1% | · | 1% | -6% | · | · | ·
Cc1cccc(N(C(=O)Cc2cccs2)C(C(=O)NC2CCCC2)c2ccncc2)c1 (stereo unspecified) | -26% | 4% | 0% | -17 | -10% | -10% | · | · | ·
FC(F)(F)c1cccc(Nc2nc3nonc3nc2Nc2ccc(Cl)cc2)c1 | · | ? | -3% | · | 2.9µM* | 0.58µM* | ? | 4.6µM* | 1µM*
CCn1c(SCC(=O)Nc2cccc(OC)c2)nc2ccccc2c1=O | 1% | -2% | 6% | 21 | -10% | 8.2µM* | -4% | 0% | 38%
Cc1sc(NC(=O)Cc2ccc3c(c2)OCO3)nc1-c1ccc2c(c1)CCN2C(=O)c1ccc(F)cc1 | 3% | -9% | -1% | -10 | 0% | 5.2µM* | -8% | 8% | 2.6µM*
C=C(Cl)COc1cc(C)cc2oc(=O)cc(CC)c12 | 5% | -12% | 0% | 5 | 19% | 9% | · | · | ·
CCN(Cc1cccc(S(=O)(=O)O)c1)c1ccc(C(=C2C=CC(=[N+](CC)Cc3cccc(S(=O)(=O)O)c3)C=C2)c2ccc(O)cc2S(=O)(=O)O)cc1 | · | · | · | · | · | · | 9.5µM* | ? | 8.2µM*
O=C(/C=C/c1ccccc1)NC(NC(=S)Nc1ccc(Cl)cc1)C(Cl)(Cl)Cl (stereo unspecified) | 8% | ? | 3% | 25 | ? | 6.5µM* | ? | ? | 5.2µM*
O=C(COC(=O)/C=C/c1ccccc1[N+](=O)[O-])Nc1ccc(OC(F)F)cc1 | 0% | -10% | 1% | 6 | -4% | 7% | · | · | ·
O=C(Nc1ccc(Br)cc1)c1cccc(S(=O)(=O)Nc2cnc3ccccc3c2)c1 | -24% | -14% | 10% | 49 | ? | 2.9µM* | ? | -14% | 18µM*
O=C(c1cc(COc2cccc3cnccc23)on1)N1CCCC(CCCO)C1 (stereo unspecified) | 5% | ? | 0% | 6 | -28% | 3.7µM* | -2% | -13% | 2.3µM*
CCC(Sc1nnc(-c2ccc(OC)c(OC)c2)c(-c2ccc(OC)c(OC)c2)n1)C(=O)NC1CCCC1 (stereo unspecified) | 10% | ? | -1% | · | -18% | · | · | · | ·
Cc1nc2ccc(NS(=O)(=O)c3ccc(F)c(F)c3F)cc2s1 | 1% | · | 4% | 6 | 5% | -22% | · | · | ·
COc1ccc(-c2csc(NC(=O)Cc3ccccc3)n2)cc1OC | 1% | 22% | -1% | 6 | -9% | 2.6µM* | -25% | -3% | ·
Cc1ccc(Cn2c(CNC(=O)c3ccccc3Br)nc3cccnc32)cc1 | -20% | 7% | 7% | · | -13% | · | · | · | ·
COc1cccc(CNC(=O)Cn2c(=O)nc(-c3ccccc3F)c3cc(Cl)ccc32)c1 | -17% | 61% | 0% | · | ? | · | · | · | ·
Cc1cc2oc(C(=O)Nc3sc4c(c3C(=O)NCc3ccco3)CCC4)cc(=O)c2cc1C | 7% | 4% | 3% | · | -10% | 8% | · | · | ·
Clc1ccc(-c2noc(CSc3nnc(-c4ccncc4)n3-c3ccccc3)n2)cc1 | -1% | ? | 3% | -2 | ? | 2.3µM* | -9% | -9% | 13µM*
COc1ccc2c(/C=C/c3cc[n+](C)cc3)c[nH]c2c1 | 2% | -5% | 1% | -16 | ? | 1.3µM* | 4% | ? | 1.6µM*
CC(=O)c1c(C)[nH]c(C(=O)OCc2c(F)cccc2Cl)c1C | 2% | -3% | 0% | -14 | -12% | 5.2µM* | -1% | 3% | 15µM*
CC(=O)Nc1ccccc1OCC(=O)c1cc(C)n(Cc2cccs2)c1C | -1% | -9% | 3% | -11 | ? | 0.41µM* | 15µM* | -4% | -24%
SMILES | IDH1 R132H inh | Anesthetic bind | Nrf2 activator | Giardia killer | A549 tox-1 | Nrf2 block | FLuc counter 3 | A549 tox-2 | ARE-Fluc inh
CCOCCCNC(=O)c1cc2c(=O)n(CC)c3ccccc3c2s1 | 3% | 1% | 1% | -11 | 1% | ? | · | · | ·
COc1cc(OC)c(/C=C/c2c3ccccc3cc[n+]2C)c(OC)c1 | · | · | · | · | · | · | 1% | ? | 2.1µM*
CCCOc1nc2c(c(=O)n(C)c(=O)n2C)n1C | 5% | 2% | 0% | 12 | -4% | -23% | · | · | ·
O=C(Nc1nc(-c2ccc3ccccc3c2)cs1)C1CCN(S(=O)(=O)c2cccs2)CC1 | -2% | 1% | 0% | 5 | -10% | 5.2µM* | 1% | -1% | ?
CC(=O)NCCNc1nc2cc(-c3cccc(C(F)(F)F)c3)sc2c(=O)n1C | · | · | 26% | · | · | · | · | · | ·
COc1ccc(CNC(=O)Cc2c(C)c3c(cc(C)c4c(C)c(C)oc43)oc2=O)cc1OC | 6% | -5% | 0% | · | -1% | 4% | · | · | ·
CN(C)c1ccc(C(=S)N2CCN(c3ccc([N+](=O)[O-])cc3)CC2)cc1 | 5% | 3% | 0% | 3 | -4% | ? | · | · | ·
COc1ccccc1NS(=O)(=O)c1cccc(C(=O)NC2CCN(Cc3ccccc3)CC2)c1 | -2% | · | 2% | -1 | ? | 2.3µM* | -1% | -20% | ?
